In the supplement of paper PMC12024424:
Where a name gives a salt, the structure may show the parent alone.

test system: Staphylococcus aureus Sa2 (MRSA, cystic fibrosis isolate); test: growth reduction vs untreated control (OD550); higher = stronger antibacterial activity; conditions: 0.1 mM; 24 h
Description: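 Single-dose screen of the MedChem Express Drug Repurposing Library (0.1 mM, 1% DMSO) against planktonic MRSA S. aureus Sa2 (CF isolate) in TSB in 96-well plates, 37 °C aerobic, 24 h. Assays were run in triplicate and repeated twice.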

Growth reduction, 97.1%:
O=c1[nH]cc(F)c(=O)[nH]1 [5-Fluorouracil]

Growth reduction, 96%:
CN1CCN(c2ccc3nc(-c4c(N)c5c(F)cccc5[nH]c4=O)[nH]c3c2)CC1 [Dovitinib (lactate)]

Growth reduction, 97.9%:
C[C@H]1O[C@@H](n2cc(F)c(=O)[nH]c2=O)[C@H](O)[C@@H]1O [Doxifluridine]

Growth reduction, 93.6%:
COCc1c(C(C)C)nc(C(C)C)c(/C=C/[C@@H](O)C[C@@H](O)CC(=O)O)c1-c1ccc(F)cc1 [Cerivastatin (sodium)]

Growth reduction, 93.3%:
O=C(O)CNC(=O)c1c(=O)cc(CCc2ccccc2)n2[nH]cnc12 [Enarodustat]

Growth reduction, 96.7%:
CC(C(=O)O)c1ccc2c(c1)CC(=O)c1ccccc1S2 (stereo not given) [Zaltoprofen]

Growth reduction, 92.7%:
CC(C)Nc1nc2cc(Cl)c(Cl)cc2n1[C@H]1O[C@@H](CO)[C@H](O)[C@@H]1O [Maribavir]

Growth reduction, 93.4%:
Cc1nc(Nc2ccc(F)cc2)nc(N2CCc3ccccc3C2C)c1C (stereo not given) [Revaprazan (hydrochloride)]

Growth reduction, 99.3%:
CC1(C)CC=C(c2nc(C3CC(C)(C)OC(C)(C)C3)ccc2NC(=O)c2nc(C#N)c[nH]2)CC1 [Edicotinib]

Growth reduction, 100%:
CC/C(=C(\c1ccccc1)c1ccc(OCCN(C)C)cc1)c1ccccc1 [Tamoxifen (Citrate)], CCCCc1oc2ccccc2c1C(=O)c1cc(I)c(OCCN(CC)CC)c(I)c1 [Amiodarone (hydrochloride)], O=C(CCCCCCNC(=O)c1cnc(N(c2ccccc2)c2ccccc2)nc1)NO [Ricolinostat], COc1cc2c(cc1Cc1cccc(Cl)c1F)c(=O)c(C(=O)O)cn2[C@H](CO)C(C)C [Elvitegravir], C[C@H]1CNCCCN1S(=O)(=O)c1cccc2cncc(F)c12 [Ripasudil], O=C(O)CNC(=O)c1nc(Cl)c2ccccc2c1O, O=C(Nc1ncc(SCCN2CCCC2)s1)[C@]1(c2ccc(S(=O)(=O)C3CC3)cc2)C[C@H]1C1CCCCC1 [Globalagliatin], Cc1c2c(nn1C)CSCc1cc(n(C)n1)CSc1cc(c3ccccc3c1)OCCCc1c(C(=O)O)n(C)c3c-2c(Cl)ccc13, Cc1ccc2c(=O)c3cccc(CC(=O)O)c3oc2c1C [Vadimezan], CSc1ccc2c(c1)N(CCC1CCCCN1C)c1ccccc1S2 (stereo not given) [Thioridazine (hydrochloride)], CCCCCCCCCCCCCCCCOP(=O)([O-])OCC[N+](C)(C)C [Miltefosine], CCCCCOc1ccccc1/C(=C\SC)n1ccnc1 [Neticonazole (hydrochloride)], CC(C)COc1ccc(CNC(=O)N(Cc2ccc(F)cc2)C2CCN(C)CC2)cc1 [Pimavanserin], CCCCCCCC/C=C/CCCCCCCC(=O)OC[C@H]1O[C@@H](n2ccc(N)nc2=O)C(F)(F)[C@@H]1O [Gemcitabine (elaidate)], O=C(OCC(O)CO)c1ccccc1Nc1ccnc2cc(Cl)ccc12 (stereo not given) [Glafenine], C[C@]1(O)C[C@@H](c2nc(-c3ccc4ccc(-c5ccccc5)nc4c3)c3c(N)nccn32)C1 [Linsitinib], CN1CC[C@@H](NC(=O)Nc2ccc(C#N)cc2)C[C@@H]1c1nc2ccccc2[nH]1 [Glasdegib], Clc1ccc(COC(Cn2ccnc2)c2ccc(Cl)cc2Cl)cc1 (stereo not given) [Econazole (nitrate)], O=c1[nH]c(=O)n([C@H]2C[C@H](O)[C@@H](CO)O2)cc1/C=C/Br [Brivudine], CCCCCCCCOc1ccccc1C(=O)Nc1ccc(C(=O)OCC[N+](C)(CC)CC)cc1 [Otilonium (bromide)], CCCCCCCCCCCC1=C(O)C(=O)C=C(O)C1=O [Embelin], CCCCCCCCCCCC[N+](C)(C)CCOc1ccccc1 [Domiphen (bromide)], COc1cc(C(=O)NS(=O)(=O)c2ccccc2C)ccc1Cc1cn(C)c2ccc(NC(=O)OC3CCCC3)cc12 [Zafirlukast], CC[C@H](C)C(=O)O[C@H]1C[C@@H](C)C=C2C=C[C@H](C)[C@H](CC[C@@H]3C[C@@H](O)CC(=O)O3)[C@H]21 [Lovastatin], CC1CS(=O)(=O)CCN1/N=C/c1ccc([N+](=O)[O-])o1 (stereo not given) [Nifurtimox], CC/C(=C(/CC)c1ccc(O)cc1)c1ccc(O)cc1 [Diethylstilbestrol], O=C(O)Cc1cc(I)c(Oc2ccc(O)c(I)c2)c(I)c1 [Tiratricol]

Growth reduction, 96.5%:
Cc1ccc(-n2[nH]c(C)c(N=Nc3cccc(-c4cccc(C(=O)O)c4)c3O)c2=O)cc1C [Eltrombopag]

Growth reduction, 94.8%:
COc1cc2c(Oc3ccc(NC(=O)C4(C(=O)Nc5ccc(F)cc5)CC4)cc3F)ccnc2cc1OCCCN1CCOCC1 [Foretinib]

Growth reduction, 97.2%:
C=C[C@@H]1C[C@]1(NC(=O)[C@@H]1C[C@@H]2CN1C(=O)[C@H](C(C)(C)C)NC(=O)O[C@@H]1C[C@H]1CCCCCc1nc3ccc(OC)cc3nc1O2)C(=O)NS(=O)(=O)C1CC1 [Grazoprevir potassium salt], Cc1ccc(Cl)c(Nc2ccccc2C(=O)O)c1Cl [Meclofenamate (sodium)]
